The source made the active and inactive calls. The rule behind the calls is not given here.
Tested on: Platelet Activating Factor (PAF) (human)
Assay: PubChem AID 1788
Conditions: MDS Pharma lead profiling panel, radioligand binding, at 10 µM, stronger effect = higher value

Structure (SMILES): CCOC(=O)N1CCC(NCCNC(=O)c2ccccc2C)CC1
- inhibition: 0% (inactive)
